The text below walks through data of PubChem BioAssay (EPA / NIEHS).

SMILES strings stand for the structures. Inconclusive results are not listed. Activity calls are given as the source filed them. Rule for the calls, unless noted: active = hit-call score of the fitted dose curve at least 0.9, where 1 is the maximum; inconclusive = response in the unintended direction; inactive = score below 0.9.

Read-out in experiment [1]: sulfotransferase (SULT2A), SULT2A1 (gene 6822)
Kind of experiment: CLD_SULT2A_24hr: CellzDirect (CLD) Gene Expression Assay for sulfotransferase (SULT2A) at 24 hours (AID 2283694). A digest of the protocol:
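Primary human hepatocytes from two donor preparations were dosed daily with fresh solutions, vehicle 0.2% DMSO. At 24 h, lysates went to quantitative nuclease protection (qNPA) with S1 digestion and chemiluminescent readout. Cytotoxicity was annotated from phase-contrast morphology.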

Read-out in experiment [2]: xenobiotic metabolism (CYP1A2), CYP1A2 (gene 1544)
Kind of experiment: CLD_CYP1A2_48hr: CellzDirect (CLD) Gene Expression Assay for xenobiotic metabolism (CYP1A2) at 48 hours (AID 2283703). Summed up:
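Primary human hepatocytes from two donor preparations were dosed daily for two days at multiple concentrations in 0.2% DMSO vehicle. CYP1A2 mRNA was measured at 48 hours by chemiluminescent quantitative nuclease protection assay, with gain of signal fitted versus DMSO and cytotoxicity annotated from morphology.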

Read-out in experiment [3]: alkyl and aryl transferase (GSTA2), GSTA2 (gene 2939)
Kind of experiment: CLD_GSTA2_48hr: CellzDirect (CLD) Gene Expression Assay for alkyl and aryl transferase (GSTA2) at 48 hours (AID 2283708).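 Note: active means mRNA induction above DMSO vehicle baseline.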 A digest of the protocol:
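Primary human hepatocytes dosed daily for two days (0.2% DMSO vehicle), harvested at 48 h. GSTA2 mRNA induction measured by quantitative nuclease protection assay with chemiluminescent imaging, fitted for gain of signal relative to DMSO.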

Read-out in experiment [4]: glucuronosyltransferase (UGT1A1), UGT1A1 (gene 54658)
Kind of experiment: CLD_UGT1A1_48hr: CellzDirect (CLD) Gene Expression Assay for glucuronosyltransferase (UGT1A1) at 48 hours (AID 2283709).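 Note: actives increase expression relative to DMSO so potency refers to induction.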 Summed up: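 Human primary hepatocytes dosed daily for two days (0.2% DMSO vehicle), harvested at 48 h. UGT1A1 mRNA induction measured by quantitative nuclease protection assay with chemiluminescence; gain of signal versus DMSO; cytotoxicity flagged from morphology.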

Read-out in experiment [5]: sulfotransferase (SULT2A), SULT2A1 (gene 6822)
The experiment in a line: CLD_SULT2A_48hr: CellzDirect (CLD) Gene Expression Assay for sulfotransferase (SULT2A) at 48 hours (AID 2283710).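 Note: hits raise SULT2A1 transcript above the 0.2% DMSO vehicle baseline.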 A digest of the protocol:
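Primary human hepatocytes (two donor preparations) dosed daily for two days with chemicals at multiple concentrations, vehicle 0.2% DMSO; SULT2A1 mRNA induction at 48 h by quantitative nuclease protection assay, chemiluminescent read-out, fitted for gain of signal versus DMSO.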

A short description of experiment [6]: STM_H9_OrnithineISnorm_perc: Stemina devTOX quickPredict H9 human embryonic stem cell (hESC)-based Assay for Ornithine (ORN) Metabolite Biomarker, Normalized (AID 2283712; active = hit-call score of the fitted dose curve at least 0.9, where 1 is the maximum; inactive = score below 0.9;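 note: ornithine released into spent medium during last day measured by mass spectrometry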). A digest of the protocol:
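H9 human embryonic stem cells kept pluripotent receive test chemical over 72 h, refreshed daily by media exchange. Media from the closing 24 h is deproteinized and analysed by UPLC-HRMS on an amide column; ornithine signal is scaled to labelled standard and vehicle.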

Experiment [7] in a line: STM_H9_CystineISnorm_perc: Stemina devTOX quickPredict H9 human embryonic stem cell (hESC)-based Assay for Cystine (CYSS) Metabolite Biomarker, Normalized (AID 2283713; active = hit-call score of the fitted dose curve at least 0.9, where 1 is the maximum; inactive = score below 0.9). Summed up: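 H9 hESC, pluripotent; compound 72h, re-dosed q24h with medium change. Last-24h medium → 40% acetonitrile deproteinization → UPLC-HRMS. CYSS area / C13-CYSS standard, then % of 0.1% DMSO median.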

Experiment [8] is described as follows: STM_H9_OrnCyssISnorm_ratio: Stemina devTOX quickPredict H9 human embryonic stem cell (hESC)-based Assay for Ornithine (ORN):Cystine (CYSS) Ratio (AID 2283714). Summed up: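 Steps: H9 hESCs in pluripotent state dosed 72h, medium plus compound renewed every 24h; conditioned medium from the final 24h deproteinized in 40% acetonitrile; ORN and CYSS quantified by UPLC-HRMS with C13 spike-ins; ratio relative to vehicle.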

A short description of experiment [9]: CEETOX_H295R_MTT_cell_viability: Viability Assessment in the CeeTox HT-H295R MTT Assay (AID 2283718; active = hit-call score of the fitted dose curve at least 0.9, where 1 is the maximum; inactive = score below 0.9). A digest of the protocol:
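MTT reduction (0.5 mg/ml, 4 h at 37 C; absorbance at 570 and 650 nm) gave viability as background-corrected percent change versus controls. H295R cells had 48 h forskolin (10 uM) prestimulation, then 48 h chemical exposure at 0.1% DMSO.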

Read-out in experiment [10]: Cytochrome P450 3A4 (Homo sapiens) (UniProt P08684)
The experiment in a line: CLD_CYP3A4_48hr: CellzDirect (CLD) Gene Expression Assay for xenobiotic metabolism (CYP3A4) at 48 hours (AID 2283698). A digest of the protocol: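 Primary human hepatocytes from two donor preparations dosed daily for two days with multiple chemical concentrations, 0.2% DMSO vehicle. CYP3A4 mRNA at 48 h by quantitative nuclease protection assay, chemiluminescence, positive fit versus DMSO; cytotoxicity flagged morphologically.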

Read-out in experiment [11]: Broad substrate specificity ATP-binding cassette transporter ABCG2 (Homo sapiens) (UniProt Q9UNQ0)
Kind of experiment: CLD_ABCG2_48hr: CellzDirect (CLD) Gene Expression Assay for ABC Transporter (ABCG2) at 48 hours (AID 2283704).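 For AC50: potency for induction of ABCG2 mRNA above the DMSO baseline.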 A digest of the protocol: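 Primary human hepatocytes from two donors, dosed daily for 2 days, 0.2% DMSO vehicle, several concentrations. ABCG2 mRNA at 48 h by qNPA chemiluminescence, gain fitted versus DMSO; cytotoxicity flagged by morphology.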

Read-out in experiment [12]: Glyceraldehyde-3-phosphate dehydrogenase (Homo sapiens) (UniProt P04406)
The experiment in a line: CLD_GAPDH_48hr: CellzDirect (CLD) Gene Expression Assay for Baseline Control (Glyceraldehyde 3-phosphate dehydrogenase) at 48 hours (AID 2283706).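 Note: active means higher GAPDH mRNA than DMSO vehicle.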 Summed up:
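Primary human hepatocytes dosed daily for two days with fresh chemical at multiple concentrations, 0.2% DMSO vehicle; GAPDH mRNA measured at 48 h by quantitative nuclease protection assay with chemiluminescence, fitted upward relative to DMSO as background control.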

Read-out in experiment [13]: glucuronosyltransferase (UGT1A1), UGT1A1 (gene 54658)
The experiment in a line: CLD_UGT1A1_24hr: CellzDirect (CLD) Gene Expression Assay for glucuronosyltransferase (UGT1A1) at 24 hours (AID 2283696). A digest of the protocol: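 Primary human hepatocytes from two donor preparations were dosed (0.2% DMSO vehicle) and harvested at 24 h; UGT1A1 mRNA induction was quantified by chemiluminescent qNPA, fitted as gain relative to DMSO.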

Read-out in experiment [14]: organic anion transporter (SLCO1B1), SLCO1B1 (gene 10599)
The experiment in a line: CLD_SLCO1B1_24hr: CellzDirect (CLD) Gene Expression Assay for organic anion transporter (SLCO1B1) at 24 hours (AID 2283690). Summed up:
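Primary human hepatocytes (two donor preparations) dosed daily for two days with chemicals at multiple concentrations, 0.2% DMSO vehicle. SLCO1B1 mRNA at 24 h measured by qNPA chemiluminescence; induction fitted relative to DMSO.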

Read-out in experiment [15]: organic anion transporter (SLCO1B1), SLCO1B1 (gene 10599)
Kind of experiment: CLD_SLCO1B1_48hr: CellzDirect (CLD) Gene Expression Assay for organic anion transporter (SLCO1B1) at 48 hours (AID 2283707). A digest of the protocol:
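Primary human hepatocytes from two donor preparations dosed daily for two days with multiple concentrations, 0.2% DMSO vehicle. SLCO1B1 mRNA at 48 h by quantitative nuclease protection assay, chemiluminescence; gain-of-signal fitted versus DMSO.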

Read-out in experiment [16]: Cytochrome P450 2B6 (Homo sapiens) (UniProt P20813)
Kind of experiment: CLD_CYP2B6_48hr: CellzDirect (CLD) Gene Expression Assay for xenobiotic metabolism (CYP2B6) at 48 hours (AID 2283699).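 Note: actives raise transcript level above DMSO so potency reflects induction.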 A digest of the protocol:
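Primary human hepatocytes dosed daily for two days over multiple concentrations, 0.2% DMSO vehicle; CYP2B6 mRNA quantified at 48 h by qNPA chemiluminescence. Induction fitted as gain of signal versus DMSO; cytotoxicity annotated by morphology.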

Read-out in experiment [17]: xenobiotic metabolism (CYP1A1), CYP1A1 (gene 1543)
Kind of experiment: CLD_CYP1A1_48hr: CellzDirect (CLD) Gene Expression Assay for xenobiotic metabolism (CYP1A1) at 48 hours (AID 2283705). A digest of the protocol:
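Primary human hepatocytes from two donors dosed daily for two days at multiple concentrations, 0.2% DMSO vehicle; CYP1A1 mRNA induction at 48 h by qNPA chemiluminescence. Cytotoxicity noted by phase-contrast morphology.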

Sequence of Glyceraldehyde-3-phosphate dehydrogenase (Homo sapiens) (P04406 whole entry, looked up): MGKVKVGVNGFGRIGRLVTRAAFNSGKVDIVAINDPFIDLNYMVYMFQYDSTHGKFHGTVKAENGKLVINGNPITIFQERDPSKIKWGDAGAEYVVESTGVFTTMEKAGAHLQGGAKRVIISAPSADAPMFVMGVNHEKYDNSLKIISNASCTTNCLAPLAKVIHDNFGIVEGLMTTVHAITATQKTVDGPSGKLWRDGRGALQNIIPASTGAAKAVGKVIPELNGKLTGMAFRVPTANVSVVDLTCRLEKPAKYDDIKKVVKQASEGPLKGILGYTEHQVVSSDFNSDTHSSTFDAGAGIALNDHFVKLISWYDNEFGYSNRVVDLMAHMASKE
Sequence of Broad substrate specificity ATP-binding cassette transporter ABCG2 (Homo sapiens) (Q9UNQ0 whole entry, looked up): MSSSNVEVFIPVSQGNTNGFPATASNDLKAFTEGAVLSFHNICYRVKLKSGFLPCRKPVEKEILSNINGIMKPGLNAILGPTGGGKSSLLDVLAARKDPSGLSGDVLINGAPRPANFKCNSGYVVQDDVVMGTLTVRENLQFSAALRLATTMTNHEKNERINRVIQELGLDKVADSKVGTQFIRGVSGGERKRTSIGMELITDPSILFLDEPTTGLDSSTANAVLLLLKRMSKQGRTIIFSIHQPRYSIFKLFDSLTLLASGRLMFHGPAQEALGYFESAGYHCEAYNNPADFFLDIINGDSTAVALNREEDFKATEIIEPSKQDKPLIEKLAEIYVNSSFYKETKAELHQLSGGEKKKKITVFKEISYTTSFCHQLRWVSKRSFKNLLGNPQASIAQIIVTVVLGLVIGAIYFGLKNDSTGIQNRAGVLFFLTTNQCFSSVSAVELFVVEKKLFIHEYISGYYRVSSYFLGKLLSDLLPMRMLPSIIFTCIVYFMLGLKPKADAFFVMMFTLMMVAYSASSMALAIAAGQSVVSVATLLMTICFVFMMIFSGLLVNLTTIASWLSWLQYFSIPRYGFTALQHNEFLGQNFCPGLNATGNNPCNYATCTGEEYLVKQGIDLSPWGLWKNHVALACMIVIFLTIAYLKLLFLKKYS
Sequence of Cytochrome P450 3A4 (Homo sapiens) (P08684 whole entry, looked up): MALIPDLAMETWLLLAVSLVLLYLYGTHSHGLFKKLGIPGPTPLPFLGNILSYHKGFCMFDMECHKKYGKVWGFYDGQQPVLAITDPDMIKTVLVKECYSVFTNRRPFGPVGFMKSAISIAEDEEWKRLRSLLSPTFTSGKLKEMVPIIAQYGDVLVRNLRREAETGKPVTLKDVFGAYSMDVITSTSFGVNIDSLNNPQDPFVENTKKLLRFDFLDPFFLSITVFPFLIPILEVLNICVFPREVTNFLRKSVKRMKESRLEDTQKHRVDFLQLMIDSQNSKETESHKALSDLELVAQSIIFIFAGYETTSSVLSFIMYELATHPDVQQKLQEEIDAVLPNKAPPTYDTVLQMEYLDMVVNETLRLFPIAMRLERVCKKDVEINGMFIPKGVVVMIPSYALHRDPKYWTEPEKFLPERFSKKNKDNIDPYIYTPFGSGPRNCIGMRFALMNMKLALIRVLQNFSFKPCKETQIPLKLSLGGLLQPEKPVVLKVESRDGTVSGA

For the compound `CSc1nc(NC(C)C)nc(NC(C)C)n1`, the result in experiment [1], in experiment [3], in [4], in experiment [5] and in experiment [9] was inactive. In addition, the concentration at half-maximal activity (AC50) was 1.64 µM (active) in [2], 0.22 µM (active) in [6], 0.234 µM (active) in [7] and 0.237 µM (active) in [8].

On to `CCCOCC(=Nc1ccc(Cl)cc1C(F)(F)F)n1ccnc1`, for which the AC50 in experiment [10] is 1.89 µM (active); in experiment [2], 0.687 µM (active); in experiment [11], 20 µM (active); in experiment [3], 20 µM (active). Also, the compound was classed as inactive in [12], in [4] and in experiment [9].

Regarding `CCOP(=S)(Oc1cnc(C(C)(C)C)nc1)OC(C)C` (stereo unspecified), the compound was called inactive in experiment [1] and in experiment [11]. Also, the AC50 is 3.14 µM (active) in experiment [13], 2.68 µM (active) in experiment [2], 20 µM (active) in [3] and 0.439 µM (active) in experiment [4].

In the case of `CCCSP(=O)(OCC)Oc1ccc(Br)cc1Cl` (stereo unspecified), the outcome in experiment [14], in experiment [11], in experiment [15], in experiment [5] and in experiment [9] was inactive. The values for the AC50 in experiment [2] and in experiment [4] were 4.26 µM (active) and 20 µM (active), respectively.

For `O=[N+]([O-])c1cc(C(F)(F)F)c(Cl)c([N+](=O)[O-])c1Nc1ncc(C(F)(F)F)cc1Cl`, the outcome in experiment [16], in experiment [3] and in [5] was inactive. Moreover, the AC50 in experiment [2] was 0.499 µM (active); in experiment [6] it was 15.5 µM (active); in experiment [7], 16.4 µM (active); in [8], 15.2 µM (active).

Turning to `CCc1cccc(C)c1N(C(=O)CCl)C(C)COC` (stereo unspecified), the result in experiment [1], in experiment [2], in experiment [11], in [12], in [3] and in experiment [4] was inactive. The outcome in experiment [5] and in [9] was inactive. Besides, the AC50 in [17] is 20 µM (active).

For the compound `CCCCOC(=O)c1ccccc1C(=O)O`, the outcome in [16], in [2], in experiment [11], in experiment [12], in [15] and in experiment [3] was inactive. Moreover, the compound was called inactive in experiment [4], in [5] and in [9].

`CCOP(=S)(OCC)Oc1ccc([N+](=O)[O-])cc1`: the compound was classed as inactive in experiment [1], in experiment [13] and in experiment [9]. Also, the AC50 in experiment [2] was 2.97 µM (active); in experiment [4] it was 2.67 µM (active); in [5] it was 5.32 µM (active).

Consider `CC(C)N(C(=O)SCC(Cl)=C(Cl)Cl)C(C)C`, for which the AC50 is 3.07 µM (active) in experiment [10], 12.4 µM (active) in experiment [7] and 12.2 µM (active) in experiment [8]. The compound was called inactive in [2], in [17], in experiment [12], in experiment [3], in [4] and in experiment [5].

Regarding `O=c1ccc(=O)[nH][nH]1`, the outcome in experiment [14], in experiment [11], in experiment [12] and in experiment [15] was inactive.

With `CC1=NNC(=O)N(/N=C/c2cccnc2)C1`, the outcome in experiment [1], in experiment [11], in experiment [12], in experiment [3], in experiment [4] and in [6] was inactive. The outcome in [7] was inactive. Further, in experiment [2], the AC50 is 8.29 µM (active).

What is called AC50 is the concentration giving half of the maximal activity seen.
